Assay results: PubChem BioAssay (EPA / NIEHS)
Activity calls are given as the source filed them. How the source made its calls: active means hit-call score of the fitted dose curve at least 0.9, where 1 is the maximum; inactive means score below 0.9.

assay: ATG_AP_2_CIS: Attagene CIS-FACTORIAL HepG2 Assay for human Activator Protein 2 (AP-2) (AID 2282932); details: HepG2 AP-2 cis-reporter, Attagene transcription factor profiling; actives raise or lower the signal
Method: ATG_CIS is a cell-based, multiplexed-readout assay that uses HepG2, a human liver cell line, with measurements taken at 24 hours after chemical dosing in a 24-well plate.ATG_AP_2_CIS is one of 52 assay component(s) measured or calculated from the ATG_CIS assay. It is designed to make measurements of mRNA induction, a form of inducible reporter, as detected with fluorescence intensity signals by Reverse transcription polymerase chain reaction (RT-PCR) and Capillary electrophoresis technology.Data from the assay component ATG_AP_2_CIS was analyzed into 1 assay endpoint. This assay endpoint, ATG_AP_2_CIS, was analyzed with bidirectional fitting relative to DMSO as the negative control and baseline of activity. Using a type of inducible reporter, measures of mRNA for gain or loss-of-signal activity can be used to understand the reporter gene at the transcription factor-level as they relate to the gene TFAP2A and TFAP2B and TFAP2D. Furthermore, this assay endpoint can be referred to as a primary readout, because this assay has produced multiple assay endpoints where this one serves a reporter gene function. To generalize the intended target to other relatable targets, this assay endpoint is annotated to the dna binding intended target family, where the subfamily is basic helix-turn-helix leucine zipper.
Human liver HepG2 cells are transiently transfected with multiple reporter transcription units (MRTUs) in 6-well plates using FuGene 6 reagent (Roche; 3 ml FuGene/1 mg DNA). The MRTU constructs are regulated by a cis-regulating element (promoter). […] A major difference between the CIS and TRANS system is that in CIS activities of endogenous TFs are measured, whereas the TRANS assay evaluates changes in activities of exogenous, chimeric NR-Gal4 proteins. […] At the end of 24 hour incubation, total RNA was isolated using TriZol reagent (Invitrogen). The isolated RNA is then reverse-transcribed using oligo(dT) primer and Mo-MLV reverse transcriptase (Invitrogen) with DNAse I (Ambion) treatment for 30 min. The one-tenth of the produced cDNA was amplified by PCR using Taq DNA polymerase (Invitrogen) and two reporter sequence-specific primers. The PCR products were fluorescently labeled by primer extension with 6-arboxyfluorescein (6-FAM) 5'-labeled reporter sequence-specific primer (2 min at 95 C, 20 s at 68 C and 10 min at 72 C) and these products were digested with 5U of HpaI (New England Biolabs) for 2h at 37 C. The fragments were purified using Qiaquick PCR columns (Qiagen), analyzed on an ABI 3130xL genetic analyzer (Applied Biosystems) with peak positions identified by using a set of X-rhodamine (ROX)-labeled MapMarker1000 molecular weight standards (BioVentures). The raw capillary electrophoresis data was processed using Attagraph software (Attagene).

Row | Structure (SMILES) | outcome | AC50
1 | [O-][n+]1ccc(Cl)cc1 | inactive | 
2 | C=C(C)C(=O)OCCCCCC | inactive | 
3 | C/C=C(\C)C(=O)OCC/C=C\CC | inactive | 
4 | CCCCCCCCCCCCCC | inactive | 
5 | CN1CCCC1 | inactive | 
6 | NC(=O)c1ccc(N)cc1 | inactive | 
7 | CO[Si](CCCNCCN)(OC)OC | inactive | 
8 | CCCCCCCCCCCCCCCCCC[N+](C)(C)C |  | 38.6 µM (active)
9 | O=C(c1ccccc1)c1ccccc1O | inactive | 
10 | CCCCCCCCCC/C=C/C1CC(=O)OC1=O (stereo not given) | inactive | 
11 | CCCN[C@H]1CCc2nc(N)sc2C1 | inactive | 
12 | NC(N)=Nc1nc(CSCCC(N)=NS(N)(=O)=O)cs1 | inactive | 
13 | C[C@H]1C[C@H]2[C@@H]3CCC4=CC(=O)C=C[C@]4(C)[C@@]3(F)[C@@H](O)C[C@]2(C)[C@@]1(O)C(=O)CO | inactive | 
14 | CN(C)CCCN1c2ccccc2CCc2ccc(Cl)cc21 |  | 7.1 µM (active)
15 | Oc1ccc(Cl)cc1C1CCCC1 | inactive | 
16 | O=S(=O)(O)c1cccc2ccccc12 | inactive | 
17 | CN(C)Cc1cc(C(C)(C)C)c(O)c(C(C)(C)C)c1 | inactive | 
18 | c1ccc(CNc2ncnc3nc[nH]c23)cc1 | inactive | 
19 | CC(=O)CCc1ccccc1 | inactive | 
20 | Nc1ccc(S(=O)(=O)Nc2cnc3ccccc3n2)cc1 | inactive | 

Row | Structure (SMILES) | outcome | AC50
21 | Brc1ccc(Oc2ccc(Br)cc2)cc1 | inactive | 
22 | COc1c2occc2cc2ccc(=O)oc12 | inactive | 
23 | N#CCN(CC#N)CCN(CC#N)CC#N | inactive | 
24 | C=CC(C)(CCC=C(C)C)OC(=O)c1ccccc1 (stereo not given) | inactive | 
25 | c1ccc2c(c1)Oc1ccccc1S2 | inactive | 
26 | CC1=C(CC=O)C(C)(C)CCC1 | inactive | 
27 | CCOC(=O)CC(=O)OCC | inactive | 
28 | O=C(CC(C(=O)OC1CCCCC1)S(=O)(=O)O)OC1CCCCC1 (stereo not given) | inactive | 
29 | CC(C)(C)NC(=O)[C@@H]1CN(Cc2cccnc2)CCN1C[C@@H](O)C[C@@H](Cc1ccccc1)C(=O)N[C@H]1c2ccccc2C[C@H]1O | inactive | 
30 | CCCCCCCC#N | inactive | 
31 | O=C(Oc1ccccc1)c1ccccc1 | inactive | 
32 | CC[N+](CC)(CC(=O)Nc1c(C)cccc1C)Cc1ccccc1 (tested in a mixture with another compound) | inactive | 
33 | O=C1CCCCCCCCCCCCCC1 | inactive | 
34 | CCCC(=O)OC | inactive | 
35 | CC(C)CC(=O)CC(C)C | inactive | 
36 | CC[N+](CC)(CC(=O)Nc1c(C)cccc1C)Cc1ccccc1 | inactive | 
37 | CC(=O)OC(C)(C)Cc1ccccc1 | inactive | 
38 | CCc1cc(C(N)=S)ccn1 | inactive | 
39 | Cc1cc(-n2nc3ccc(Cl)cc3n2)c(O)c(C(C)(C)C)c1 | inactive | 
40 | COC(=O)[C@]1(C)CCC[C@@]2(C)[C@H]1CC=C1C=C(C(C)C)CC[C@@H]12 | inactive | 
